The values that follow come from PubChem BioAssay AID1345083 (National Center for Advancing Translational Sciences (NCATS), 2018).

In all, about 94,000 compounds went through this assay and about 6,200 (6.6%) were called active. Another 31% or so got no clear call; they are omitted. This excerpt belongs to a sample that is enriched for actives. Values without a mark were called inactive. The call rests on the fitted dose curve; in most records, active means well fitted inhibition curve with a large enough effect; inconclusive means small, poorly fitted or top-dose-only effect; inactive means flat fitted curve, though single readings scatter.
On the % scale 0 is the no-effect control and ±100 the full control effect; potency means the concentration at half of the fitted maximal effect.

This assay is described as follows: Cytotoxic Profiling in HEK 293 Cell Line of Diverse Libraries Using Quantitative High-Throughput Screening. Further: nearly all actives have a fitted effect of over 60% in size. To be noted: HEK 293 viability, ATP luminescence (CellTiter-Glo), 48-72 h; series mostly up to 115 µM; activity change, negative = cytotoxicity: at the top concentration. An excerpt:
Cell-based phenotypic screening is a commonly used approach to discover biological pathways, novel drug targets, chemical probes and high-quality hit-to-lead molecules. Many hits identified from high-throughput screening campaign are ruled out through a series of follow-up potency, selectivity/specificity, and cytotoxicity assays. Prioritization of molecules with little or no cytotoxicity for a more in-depth downstream evaluation influence the future direction of projects, so cytotoxicity profiling of the screening libraries at early stage is essential for increasing the likelihood of candidate success. In this study, we analyzed results from a cell-based cytotoxicity screening campaign, comprising nearly 10,000 compounds in NCATS annotated libraries, and over 100,000 compounds in a diversity library, evaluated in four normal cell lines (HEK 293, NIH 3T3, CRL-7250 and HaCat) and a cancer cell line (KB 3-1, a HeLa subline) with overall screening outcomes, hit rates, pan-activity and selectivity. For the annotated library, we also examined the primary targets and mechanistic pathways regularly associated with cell death. To our knowledge, this is the first study to use high-throughput screening to profile large libraries for cytotoxicity assessment in both normal and cancer cell lines. In summary, the results generated here constitutes a valuable resource for the scientific community and provides insight on identifying cytotoxic compounds with particular mechanisms of action, and prioritizing compounds with suitable cytotoxicity profile for further evaluation.
HEK 293 cells were seeded into white 1536-well plates using a Multidrop Combi peristaltic dispenser (ThermoFisher, Waltham, MA) at a density of 250 cells/well in 5 uL of medium respectively. A pintool (Kalypsys) was used to transfer 23 nL of compound solution to the 1536-well assay plates. After 48 or 72 hr incubation at 37 degree Celsius, 5% CO2 and 95% humidity, 2.5 uL of CellTiter-Glo (Promega) was dispensed into each well using a dispenser (Aspect Automation, St. Paul, MN) with solenoid valves (Lee Valves, Westbrook CT). Plates were left at room temperature for 10 min before imaging the ATP-coupled luminescence using a ViewLux microplate imager (PerkinElmer, Waltham, MA).
(In general: In ATP-based viability assays light output follows the ATP content of the culture.)
Take `CN(C(=O)NCc1ccccc1)C1CCc2nn(CC3CC3)c(=O)n2CC1` (configuration not stated): the “activity change, negative = cytotoxicity” value was -7.23%.

As to `CCOc1ccc(NC(=O)c2ccc3c(c2)N(C)C2CCCN2C3=O)cc1` (configuration not stated), the “activity change, negative = cytotoxicity” value was -4.25%.

For the molecule `COc1cc(C(=O)N2CCCN(S(C)(=O)=O)c3ccccc32)cc(OC)c1OC`, the “activity change, negative = cytotoxicity” value was -13.2%.

In the case of `CN(C)C(=O)N1CCCC(C(=O)N2CCC(N3Cc4cccn4C3=O)CC2)C1` (configuration not stated), the “activity change, negative = cytotoxicity” value is -6.08%.

Take `CN1Cc2ncnc(N3CCCCC3)c2CN(c2ccccc2)C1=O`: the “activity change, negative = cytotoxicity” value is -7.24% [at 172 µM].

With `COCc1nncn1C1CCN(C(=O)c2ccccc2OC(F)(F)F)CC1`, the “activity change, negative = cytotoxicity” value is 3.04%.

As to `COc1cccc(CN2Cc3nc(Nc4cccc(F)c4)ccc3OCC2=O)c1`, the Potency was 89.1 µM (active).

For `COCCS(=O)(=O)c1ncc(CN2CCCCO2)n1Cc1ccccc1`, the “activity change, negative = cytotoxicity” value was -24%.

Consider `CCC(C)N1CCN(C(=O)CCc2ccc3c(c2)CN(C(=O)NC(C)C)CCO3)CC1` (configuration not stated), for which the “activity change, negative = cytotoxicity” value is -4.09%.

With `COc1ccc2cc(-c3[nH]ncc3CN3CCN(c4cccc(C)n4)CC3)ccc2c1`, the Potency is 20 µM (active).

Regarding `O=C(Cn1nc2c(cc1=O)CCCC2)Nc1nc(-c2ccc3c(c2)OCO3)cs1`, the result was inactive.

For `CC(C)c1ccc(N2C(=O)N[C@@H]3CCN(C(=O)c4ccc(C(C)(C)C)cc4)[C@@H]3C2=O)cc1`, the Potency was 79.4 µM (active).

Take `Cc1ccccc1CN1CCCn2nc(C)c(-c3cccnc3N3CCOCC3)c21`: the Potency was 70.8 µM (active).

Take `N#Cc1cccc(CN2CCCN(S(=O)(=O)c3ccccc3)CCC(=O)NCC2)c1`: the “activity change, negative = cytotoxicity” value is -29.8%.

Take `O=C(CC1CCCC1)N1CCOc2ccc(CN3CCCCC3)cc2C1`: the “activity change, negative = cytotoxicity” value was -22.3%.

For `COCC1CN(C(C)=O)CC12CCN(Cc1cccc(C#N)c1)CC2` (configuration not stated), the “activity change, negative = cytotoxicity” value was 0.069%.

On to `CN1CC(=O)N(c2cccc(F)c2)Cc2c(NC3CCNCC3)ncnc21`, for which the “activity change, negative = cytotoxicity” value was 1.38%.

Take `COc1ccc(CNC(=O)[C@@H]2Cc3cn(Cc4ccncc4)c4cccc(c34)[C@H](CC(C)C)N2)cc1`: the Potency was 39.8 µM (active).

On to `CN1C(=O)c2cccn2CC1C(=O)NC1CCN(Cc2ccccc2)CC1` (configuration not stated), for which the “activity change, negative = cytotoxicity” value was -2.33%.

For `CC(=O)Nc1ccc(CN2CCn3c(nnc3-c3ccccc3)C2)cc1`, the “activity change, negative = cytotoxicity” value is -4.01%.

With `Cc1nc(N2CCC(NC(=O)c3ccc4c(c3)OCO4)CC2)cc(C(F)(F)F)n1`, the “activity change, negative = cytotoxicity” value was -17.7%.

On to `COc1ccc(-c2nc(C3CC3)nc3c2CCN([S+](=O)([O-])c2ccccc2)CC3)cc1`, for which the “activity change, negative = cytotoxicity” value is -25.8%.

`NC(=O)c1cccnc1OC1CCNCC1`: the “activity change, negative = cytotoxicity” value was 5.73%.

Regarding `CN(C)C[C@H]1O[C@@H]2C[C@@H](CC(=O)N3CCC(F)(F)C3)O[C@@H]2[C@@H]1O`, the “outcome” value was “inactive [at 172 µM]”.

On to `O=C(NC[C@H]1O[C@@H](CO)[C@@H](O)[C@H]1N1CCOCC1)Nc1ccc(OC(F)(F)F)cc1`, for which the “activity change, negative = cytotoxicity” value is 4.47%.

Regarding `Cc1cccc(-c2noc([C@@H]3Cc4nc[nH]c4CN3C(=O)Nc3ccccc3)n2)c1`, the “activity change, negative = cytotoxicity” value was -25.2% [at 172 µM].

For the molecule `COC[C@@H]1CN(C(=O)Cn2cc(C)cn2)C[C@H]1c1ccccn1`, the “activity change, negative = cytotoxicity” value was -6.73%.

Regarding `CCOC(=O)C1(Cc2ccccc2F)CCCN(C(=O)CN2CCOC2=O)C1` (configuration not stated), the “activity change, negative = cytotoxicity” value was -14.2%.

For the molecule `CC(=O)NC1(C)CCN(Cc2cccc(-c3ccc(C(=O)c4ccccc4)cc3)c2)C1` (configuration not stated), the Potency is 39.8 µM (active).

Take `Cc1ccc2c(n1)N(C)[C@H](CO)CCN(Cc1ccccc1C)C2`: the Potency was 89.1 µM (active).

Regarding `CCN(C(=O)CCC(=O)N1CCc2c(c(-c3nncn3CC)nn2C)C1)c1ccccc1`, the “activity change, negative = cytotoxicity” value was -5.93%.

With `CCOc1ccccc1NC(=O)Cn1c(=O)n(-c2ccccc2)c(=O)c2c1cc(C)n2C`, the “activity change, negative = cytotoxicity” value is -1.28%.

`O=C(N1CCCC(Cc2nc(C3CCOCC3)no2)C1)C1(c2ccccc2)CC1` (configuration not stated): the “activity change, negative = cytotoxicity” value was -16.5%.

As to `COc1ccc(-c2ccnc(N[C@H]3CO[C@H]4[C@@H]3OC[C@H]4OC(=O)Nc3cccc4ccccc34)n2)cc1`, the Potency was 39.8 µM (active).

On to `CCOc1ccccc1CN1CCC2(CCN(Cc3cncs3)CC2)Oc2ccccc21`, for which the Potency was 44.7 µM (active).

Consider `CNC(=O)c1cc(C2CC2)nc2c1c(C1CCN(C(=O)C(C)C)C1)nn2C` (configuration not stated), for which the “activity change, negative = cytotoxicity” value was -22%.

With `CN1CCCCCC1C(=O)NCc1cccnc1Oc1ccccc1F` (configuration not stated), the “activity change, negative = cytotoxicity” value is -23.7%.

For `CC(C)CCN(C1CCOCC1)C1CCN(Cc2cccnc2)CC1`, the “activity change, negative = cytotoxicity” value is -1.9%.

With `COc1ccc(NC(=O)O[C@@H]2CO[C@H]3[C@@H]2OC[C@@H]3NC(=O)NC2CCCCC2)cc1`, the molecule was classed as inactive.

Take `NC1CCCCN(C(=O)c2ccc3n[nH]nc3c2)C1` (configuration not stated): the “activity change, negative = cytotoxicity” value is -10.8%.

On to `Cc1noc(C)c1[S+](=O)([O-])N1CCn2c(nnc2-c2ccccc2)C1`, for which the “activity change, negative = cytotoxicity” value was -23.3%.

On to `Cc1cc2nc3n(c(=O)c2n1CC(=O)Nc1ccc(Br)cc1)CCCC3`, for which the “activity change, negative = cytotoxicity” value is -11.8%.

As for `CCN(Cc1ccccc1)C(=O)CC1CCCN(c2cnn(CCOC)c(=O)c2)C1` (configuration not stated), the “activity change, negative = cytotoxicity” value is -1.1%.

With `Cc1oc(-c2cccc(Cl)c2)nc1CN1CCCC(C(N)=O)C1` (configuration not stated), the “activity change, negative = cytotoxicity” value was -17.1%.

Regarding `CC(C)CC(=O)NCC1Cn2cccc2CN1Cc1ccccc1` (configuration not stated), the “activity change, negative = cytotoxicity” value was -15.5%.

In the case of `COCCOC1CCOC2(CCN(C(=O)C3(c4ccc(OC)cc4)CC3)CC2)C1` (configuration not stated), the “activity change, negative = cytotoxicity” value is -9.05%.

With `Cc1cccc(-c2cccc(CN3CCC(NC(=O)Nc4ccccc4)CC3)c2)c1`, the Potency is 22.4 µM (active).

For the molecule `COc1ccc(OC)c(NC(=O)C2CCN(c3cc(C(F)(F)F)ncn3)CC2)c1`, the “activity change, negative = cytotoxicity” value is -13.9%.

Take `CCOc1ccccc1CN1CCC2(CCN(C(=O)c3cccc(Cl)c3)CC2)Oc2ccccc21`: the “activity change, negative = cytotoxicity” value is -12.9%.

As to `CCC(C)NC(=O)N1CCC(CCOC)(NS(C)(=O)=O)CC1` (configuration not stated), the “activity change, negative = cytotoxicity” value was -7.52%.

Turning to `CNc1nc(C(=O)NCc2ccc3[nH]c(-c4ccc(F)cc4)c(C)c3c2)cs1`, the Potency was 39.8 µM (active).

Regarding `NCc1ccccc1-c1ccc(F)cc1`, the call was inactive.
